The campaign covered roughly 5,500 compounds. About 2,000 (36%) were called active. About 18% were inconclusive and are not listed. Rule as the data show it: active = normalized growth mostly below about 0.91 (no sharp cut-off); inconclusive = no clear call, values can overlap the other calls; inactive = mostly above about 0.92. This is one part of the list.
Test: chemical genetic growth profiling, strain panel (AID 1159580);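 also: tested at 20 µM; growth read once vehicle control cultures reached saturation at 30 °C; 1 = growth at the plate median or of vehicle wells; lower values mean less growth of the strain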
Conditions: growth OD

Measured: normalized growth

C[CH2][Hg][S]c1ccccc1C(=O)O
active: S. cerevisiae deletion strains, locus YJR075W, strain HOC1, active compounds read low 0.0601 | S. cerevisiae deletion strains, locus YKL009W, strain mrt4, active compounds read low 0.078 | S. cerevisiae deletion strains, locus YKL068W, active compounds read low 0.0532 | S. cerevisiae deletion strains, locus YKL085W, strain MDH1 (second series), active compounds read low 0.0507 | S. cerevisiae deletion strains, locus YKL085W, strain MDH1, active compounds read low 0.0507 | S. cerevisiae deletion strains, locus YKL160W, strain elf1, active compounds read low 0.0622 | S. cerevisiae deletion strains, locus YKL190W, strain CNB1, active compounds read low 0.0466 | S. cerevisiae deletion strains, locus YKR001C, strain vps1, active compounds read low 0.0606 | S. cerevisiae deletion strains, locus YKR026C, strain gcn3, active compounds read low 0.0601 | S. cerevisiae deletion strains, locus YKR091W, strain srl3, active compounds read low 0.0575 | S. cerevisiae deletion strains, locus YLL001W, strain dnm1, active compounds read low 0.058 | S. cerevisiae deletion strains, locus YLL026W, active compounds read low 0.0549 | S. cerevisiae deletion strains, locus YLL041C, strain sdh2, active compounds read low 0.0553 | S. cerevisiae deletion strains, locus YLR027C, strain aat2, active compounds read low 0.0538 | S. cerevisiae deletion strains, locus YLR039C, strain RIC1, active compounds read low 0.0815 | S. cerevisiae deletion strains, locus YLR058C, strain SHM2, active compounds read low 0.0473 | S. cerevisiae deletion strains, locus YLR102C, strain apc9, active compounds read low 0.0603 | S. cerevisiae deletion strains, locus YLR113W, strain HOG1, active compounds read low 0.153 | S. cerevisiae deletion strains, locus YLR221C, strain rsa3, active compounds read low 0.0597 | S. cerevisiae deletion strains, locus YLR258W, strain gsy2, active compounds read low 0.0592 | S. cerevisiae deletion strains, locus YLR262C, strain YPT6 (second series), active compounds read low 0.0742 | S. cerevisiae deletion strains, locus YLR262C, strain YPT6, active compounds read low 0.105 | S. cerevisiae deletion strains, locus YLR268W, strain sec22, active compounds read low 0.0621 | S. cerevisiae deletion strains, locus YLR320W, strain mms22, active compounds read low 0.0814 | S. cerevisiae deletion strains, locus YLR330W, strain CHS5, active compounds read low 0.0525 | S. cerevisiae deletion strains, locus YLR342W, strain FKS1 (second series), active compounds read low 0.0638 | S. cerevisiae deletion strains, locus YLR342W, strain FKS1, active compounds read low 0.0616 | S. cerevisiae deletion strains, locus YLR357W, strain rsc2, active compounds read low 0.112 | S. cerevisiae deletion strains, locus YLR370C, strain arc18, active compounds read low 0.0588 | S. cerevisiae deletion strains, locus YLR371W, strain rom2, active compounds read low 0.0587 | S. cerevisiae deletion strains, locus YLR384C, strain iki3, active compounds read low 0.0582 | S. cerevisiae deletion strains, locus YLR418C, strain cdc73, active compounds read low 0.0891 | S. cerevisiae deletion strains, locus YML016C, strain PPZ1, active compounds read low 0.0465 | S. cerevisiae deletion strains, locus YML032C, strain rad52, active compounds read low 0.0656 | S. cerevisiae deletion strains, locus YML120C, strain ndi1, active compounds read low 0.0572 | S. cerevisiae deletion strains, locus YML124C, strain tub3, active compounds read low 0.0558 | S. cerevisiae deletion strains, locus YMR058W, strain fet3, active compounds read low 0.0565 | S. cerevisiae deletion strains, locus YMR078C, strain ctf18, active compounds read low 0.0699 | S. cerevisiae deletion strains, locus YMR125W, strain sto1, active compounds read low 0.0708 | S. cerevisiae deletion strains, locus YMR129W, active compounds read low 0.0561 | S. cerevisiae deletion strains, locus YMR205C, strain PFK2, active compounds read low 0.0823 | S. cerevisiae deletion strains, locus YMR223W, strain ubp8, active compounds read low 0.0597 | S. cerevisiae deletion strains, locus YMR231W, strain pep5, active compounds read low 0.0664 | S. cerevisiae deletion strains, locus YMR263W, strain SAP30, active compounds read low 0.0559 | S. cerevisiae deletion strains, locus YMR307W, strain GAS1, active compounds read low 0.0969 | S. cerevisiae deletion strains, locus YNL067W, strain RPL9B, active compounds read low 0.0481 | S. cerevisiae deletion strains, locus YNL071W, strain lat1, active compounds read low 0.0589 | S. cerevisiae deletion strains, locus YNL128W, strain TEP1, active compounds read low 0.0596 | S. cerevisiae deletion strains, locus YNL153C, strain GIM3, active compounds read low 0.0483 | S. cerevisiae deletion strains, locus YNL183C, strain NPR1, active compounds read low 0.004 | S. cerevisiae deletion strains, locus YNL209W, strain ssb2, active compounds read low 0.057 | S. cerevisiae deletion strains, locus YNL233W, strain BNI4, active compounds read low 0.0515 | S. cerevisiae deletion strains, locus YNL248C, strain rpa49, active compounds read low 0.0737 | S. cerevisiae deletion strains, locus YNL250W, strain rad50, active compounds read low 0.0619 | S. cerevisiae deletion strains, locus YNL271C, strain bni1, active compounds read low 0.0596 | S. cerevisiae deletion strains, locus YNL298W, strain CLA4, active compounds read low 0.0571 | S. cerevisiae deletion strains, locus YNL307C, strain MCK1, active compounds read low 0.0641 | S. cerevisiae deletion strains, locus YNL322C, strain KRE1 (second series), active compounds read low 0.0632 | S. cerevisiae deletion strains, locus YNL322C, strain KRE1, active compounds read low 0.0468 | S. cerevisiae deletion strains, locus YNR049C, strain mso1, active compounds read low 0.0543 | S. cerevisiae deletion strains, locus YNR052C, strain pop2, active compounds read low 0.061 | S. cerevisiae deletion strains, locus YOL006C, strain TOP1, active compounds read low 0.0904 | S. cerevisiae deletion strains, locus YOL012C, strain htz1 0.178 | S. cerevisiae deletion strains, locus YOL147C, strain pex11, active compounds read low 0.0589 | S. cerevisiae deletion strains, locus YOR001W, strain rrp6, active compounds read low 0.0639 | S. cerevisiae deletion strains, locus YOR061W, strain CKA2, active compounds read low 0.0446 | S. cerevisiae deletion strains, locus YOR069W, strain VPS5, active compounds read low 0.0457 | S. cerevisiae deletion strains, locus YOR070C, strain gyp1, active compounds read low 0.0575 | S. cerevisiae deletion strains, locus YOR080W, strain dia2, active compounds read low 0.0641 | S. cerevisiae deletion strains, locus YOR083W, strain WHI5, active compounds read low 0.0608 | S. cerevisiae deletion strains, locus YOR106W, strain vam3, active compounds read low 0.0597 | S. cerevisiae deletion strains, locus YOR136W, strain idh2, active compounds read low 0.0686 | S. cerevisiae deletion strains, locus YOR144C, strain elg1, active compounds read low 0.0566 | S. cerevisiae deletion strains, locus YOR184W, strain ser1, active compounds read low 0.065 | S. cerevisiae deletion strains, locus YOR231W, strain MKK1, active compounds read low 0.125 | S. cerevisiae deletion strains, locus YOR265W, strain rbl2, active compounds read low 0.0558 | S. cerevisiae deletion strains, locus YOR270C, strain vph1, active compounds read low 0.0908 | S. cerevisiae deletion strains, locus YOR290C, strain snf2, active compounds read low 0.0723 | S. cerevisiae deletion strains, locus YOR316C, strain cot1, active compounds read low 0.0555 | S. cerevisiae deletion strains, locus YPL051W, strain arl3, active compounds read low 0.0607 | S. cerevisiae deletion strains, locus YPL055C, strain LGE1, active compounds read low 0.0725 | S. cerevisiae deletion strains, locus YPL078C, strain atp4, active compounds read low 0.0632 | S. cerevisiae deletion strains, locus YPL106C, strain sse1, active compounds read low 0.0983 | S. cerevisiae deletion strains, locus YPL240C, strain hsp82, active compounds read low 0.0533 | S. cerevisiae deletion strains, locus YPL241C, strain CIN2, active compounds read low 0.0538 | S. cerevisiae deletion strains, locus YPL256C, strain CLN2, active compounds read low 0.135 | S. cerevisiae deletion strains, locus YPR119W, strain clb2, active compounds read low 0.0599 | S. cerevisiae deletion strains, locus YPR141C, strain kar3, active compounds read low 0.0633 | S. cerevisiae deletion strains, locus YPR163C, strain tif3, active compounds read low 0.0679 | S. cerevisiae deletion strains, locus YPR167C, strain met16, active compounds read low 0.0597 | S. cerevisiae deletion strains, strain wtn01, active compounds read low 0.0565 | S. cerevisiae strains, strain wild type, active compounds read low 0.0464

Reference: PubChem BioAssay AID1159580 (chemical genetic matrix, 2015)
